Assay results as given in PubChem BioAssay.
Activity calls are given as the source filed them. Unless noted, the rule behind the calls is not given here.

Legend:
[1] = HepG2 liver cancer cell viability effects, profiling panel, resazurin fluorescence, 24 h, PK04 Diversity Set (AID 1172); conditions: higher = more signal
[2] = basal S. cerevisiae growth modulation, no modifier, primary screen, OD600, strain BY4716, 24 h, basal condition (AID 1173); conditions: OD600, 24 h, higher = more signal, called active from +8 up or from −8 down
[3] = MM1S myeloma cell viability, profiling panel, resazurin fluorescence, basal, 24 h, PK04 Diversity Set (AID 1174); conditions: higher = more signal, called active from +8 up or from −8 down;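 note: MM1S multiple myeloma cell line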
[4] = target: Dihydroorotate dehydrogenase (quinone), mitochondrial (Plasmodium falciparum (isolate 3D7)) (UniProt Q08210); experiment: PfDHODH enzyme inhibitors, primary screen, biochemical, C-terminal His tag, absorbance 600 nm (AID 1175); conditions: DCIP absorbance 600 nm, higher = more signal, called active from +8 up or from −8 down;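 note: recombinant parasite enzyme with a five histidine tag at its C terminus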
Sequence of Dihydroorotate dehydrogenase (quinone), mitochondrial (Plasmodium falciparum (isolate 3D7)) (Q08210 whole entry, looked up): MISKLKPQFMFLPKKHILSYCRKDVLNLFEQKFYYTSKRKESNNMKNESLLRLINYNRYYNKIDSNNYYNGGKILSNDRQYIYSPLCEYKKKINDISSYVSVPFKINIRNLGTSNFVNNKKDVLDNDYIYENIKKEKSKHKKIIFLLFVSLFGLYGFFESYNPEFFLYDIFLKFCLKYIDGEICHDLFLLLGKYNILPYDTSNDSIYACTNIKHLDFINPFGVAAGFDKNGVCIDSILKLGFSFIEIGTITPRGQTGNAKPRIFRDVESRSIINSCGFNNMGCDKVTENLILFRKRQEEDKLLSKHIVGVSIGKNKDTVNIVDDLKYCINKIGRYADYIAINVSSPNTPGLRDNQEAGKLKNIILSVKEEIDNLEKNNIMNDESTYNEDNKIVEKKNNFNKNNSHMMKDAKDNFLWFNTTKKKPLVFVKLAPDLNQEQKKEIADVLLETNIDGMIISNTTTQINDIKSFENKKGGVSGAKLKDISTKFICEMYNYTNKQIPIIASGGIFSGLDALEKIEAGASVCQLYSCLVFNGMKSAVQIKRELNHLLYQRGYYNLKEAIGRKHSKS

[5] = P. aeruginosa biofilm formation inhibitors, primary screen, strain PAO1, LB-PBS medium, absorbance 600 nm (AID 1176); conditions: P. aeruginosa PAO1 growth/biofilm, A600, 12 h; higher = more signal
[6] = S. cerevisiae RM11-1a growth modifiers, primary screen, strain RM11-1a, OD600, basal, 24 h (AID 1177); conditions: OD600, 24 h, higher = more signal, called active from +8 up or from −8 down;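 note: cultures grown under basal conditions with no added stressor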
[7] = E. coli acrAB mutant growth effects, primary screen, E. coli filamentation inducers, strain DRC39, OD650, 24 h (AID 1178); conditions: higher = more signal, called active from +8 up or from −8 down;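 note: growth measured as culture turbidity by optical density at 650 nm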
[8] = E. coli acrAB mutant growth effects, primary screen, E. coli filamentation inducers, strain DRC39, OD650, 48 h (AID 1179);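 note: screen aims at cell division blockers that make cells filament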; conditions: E. coli DRC39 delta-acrAB growth, higher = more signal, called active from +8 up or from −8 down
[9] = RPMI8226 myeloma cell viability, profiling panel, resazurin fluorescence, basal, 24 h, PK04 Diversity Set (AID 1180); conditions: higher = more signal;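 note: RPMI8826 multiple myeloma cell line at 5000 cells per well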
[10] = target: E3 ubiquitin-protein ligase XIAP (Homo sapiens) (UniProt P98170); experiment: XIAP binders, primary screen, biophysical, small-molecule microarray, fluorescence 635 nm (AID 1181); conditions: small-molecule microarray binding, higher = more signal;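 note: score merges 667 nm emission and signal to noise over triplicate slides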
Sequence of E3 ubiquitin-protein ligase XIAP (Homo sapiens) (P98170 whole entry, looked up): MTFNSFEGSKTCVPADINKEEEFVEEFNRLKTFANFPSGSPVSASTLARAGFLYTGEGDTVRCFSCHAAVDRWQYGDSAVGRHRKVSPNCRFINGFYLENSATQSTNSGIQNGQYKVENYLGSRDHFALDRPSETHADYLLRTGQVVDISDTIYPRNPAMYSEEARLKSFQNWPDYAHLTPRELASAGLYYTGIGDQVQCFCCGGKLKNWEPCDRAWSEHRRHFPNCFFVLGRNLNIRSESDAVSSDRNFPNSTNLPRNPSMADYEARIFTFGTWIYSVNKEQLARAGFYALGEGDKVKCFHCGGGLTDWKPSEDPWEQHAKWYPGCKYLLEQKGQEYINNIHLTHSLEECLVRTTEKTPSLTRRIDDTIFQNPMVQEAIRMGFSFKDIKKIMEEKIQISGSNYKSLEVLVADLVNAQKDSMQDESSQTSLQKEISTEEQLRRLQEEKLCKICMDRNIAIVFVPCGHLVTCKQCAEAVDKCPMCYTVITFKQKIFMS

[11] = test system: XIP peptide (Xip251-270) binding; experiment: small-molecule binders of XIP peptide, primary screen, biochemical, small-molecule microarray, fluorescence 635/667 nm, 0.1 µg/mL protein (AID 1182); conditions: fluorescent protein binding, 635 nm, higher = more signal, called active from +8 up or from −8 down
XIP peptide (Xip251-270) = experiment: small-molecule binders of XIP peptide, primary screen, biochemical, small-molecule microarray, fluorescence 635/667 nm, 0.5 µg/mL protein (AID 1183); conditions: small-molecule microarray binding, fluorescence 635 nm; higher = more signal
[12] = Plasmodium falciparum growth inhibition, primary screen, strain 3D7, DAPI fluorescence, 100 nL (AID 1184);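 note: parasites grown inside human red blood cells in medium with human serum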; conditions: P. falciparum 3D7 growth, 3 d, higher = more signal
[13] = target: Homeobox protein Hox-A13 (Mus musculus) (UniProt Q62424); experiment: inhibitors of HoxA13-DNA binding, primary screen, biochemical, fluorescence polarization, labeled oligonucleotide (AID 1185); conditions: 15 min, higher = more signal, called active from +8 up or from −8 down
Sequence of Homeobox protein Hox-A13 (Mus musculus) (Q62424 whole entry, looked up): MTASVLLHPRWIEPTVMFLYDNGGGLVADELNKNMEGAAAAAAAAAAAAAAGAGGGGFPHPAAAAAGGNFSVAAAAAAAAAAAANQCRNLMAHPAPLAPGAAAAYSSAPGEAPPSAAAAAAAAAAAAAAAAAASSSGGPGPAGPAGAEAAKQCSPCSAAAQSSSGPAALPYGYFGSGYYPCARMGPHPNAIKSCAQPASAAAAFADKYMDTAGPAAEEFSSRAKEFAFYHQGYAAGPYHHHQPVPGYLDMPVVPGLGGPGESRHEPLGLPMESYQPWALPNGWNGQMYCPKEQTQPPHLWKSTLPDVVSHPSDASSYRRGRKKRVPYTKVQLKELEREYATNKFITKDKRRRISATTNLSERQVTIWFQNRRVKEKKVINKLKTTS

[14] = inhibitors of hydroxyurea-induced Chk1 phosphorylation, primary screen, imaging, HeLa, phospho-Chk1 antibody, percent positive cells (AID 1186); conditions: hydroxyurea-induced phospho-Chk1 immunofluorescence imaging, higher = more signal
[15] = inhibitors of hydroxyurea-induced Chk1 phosphorylation, primary screen, imaging, HeLa, phospho-Chk1 nuclear intensity (AID 1187); conditions: hydroxyurea-induced phospho-Chk1 immunofluorescence imaging, higher = more signal

| SMILES | z-score [1] | z-score [2] | z-score [3] | composite z-score [4] | z-score [5] | z-score [6] | z-score [7] | z-score [8] | z-score [9] | composite z-score [10] | composite z-score [11] | composite z-score (XIP peptide (Xip251-270)) | z-score [12] | z-score [13] | z-score [14] | z-score [15] |
| --- | --- | --- | --- | --- | --- | --- | --- | --- | --- | --- | --- | --- | --- | --- | --- | --- |
| O=C1OCCC=C[C@H]2OC34C=CCN(Cn5nnc6ccccc65)C(=O)[C@H]3N(CCO)C(=O)[C@@H]4C12 (stereo not given in full) | 1.02 | 0.202 (inactive) | 0.542 (inactive) | -1.15 (inactive) | 0.152 (inactive) | -0.18 (inactive) | -0.0287 (inactive) | -0.249 (inactive) | 0.0841 | -0.146 | -0.681 (inactive) | -0.552 | -0.288 | -2.78 (inactive) | -0.943 (inactive) | -1.01 (inactive) |
| O=c1cccc(-c2ccccc2Cl)o1 | -0.611 | -2.25 (inactive) | -0.111 (inactive) | -0.316 (inactive) | -0.0043 (inactive) | -0.234 (inactive) | -0.366 (inactive) | -0.608 (inactive) | -0.698 | -0.0999 | -0.143 (inactive) | -0.231 | 0.382 | -0.226 (inactive) | 0.266 (inactive) | -0.26 (inactive) |
| COC(=O)c1c(CC[C@@H](CO)NC(=O)NCCc2c[nH]c3ccccc23)oc(C(=O)Cc2ccccc2)c1C(=O)OC | 1.35 | -1.46 (inactive) | 1.31 (inactive) | -2.63 (inactive) | -0.771 (inactive) | -0.731 (inactive) | 1.04 (inactive) | 0.733 (inactive) | 0.861 | -0.406 | 1.4 (inactive) | 0.713 | -0.0066 | -6.54 (inactive) | -0.216 (inactive) | -0.098 (inactive) |
| O=C(CS)NCCCCCNC(=O)[C@H]1C[C@H]2C(=O)NCC(=O)N2[C@H]1c1ccc(O)cc1 | 1.33 | -0.208 (inactive) | 1.5 (inactive) | -0.522 (inactive) | -0.832 (inactive) | -1.3 (inactive) | 0.268 (inactive) | 0.0249 (inactive) | 1.21 | 0.0621 | -0.344 (inactive) | 0.149 | 0.201 | -1.2 (inactive) | -0.831 (inactive) | -0.795 (inactive) |
| C=CCN1C(=O)[C@]2(O[C@H](CCO)[C@@H]([Si](C)(C)c3ccc(OC)cc3)[C@@H]2C)c2cc(N(C=O)c3ccccc3)ccc21 | -6 | 1.14 (inactive) | -8.61 (active) | 0.637 (inactive) | 0.0245 (inactive) | 3.98 (inactive) | 1.72 (inactive) | 0.905 (inactive) | -6.23 | -0.0189 | 1.94 (inactive) | 0.749 | -2.52 | -3.67 (inactive) | -1.11 (inactive) | -0.984 (inactive) |
| O=C1C[C@@](C(=O)NCc2ccccc2)(c2ccc([N+](=O)[O-])cc2)[C@@H](c2ccc(CO)cc2)N1CC12CC3CC(CC(C3)C1)C2 | -1.63 | 0.229 (inactive) | -3.64 (inactive) | 0.59 (inactive) | 1.06 (inactive) | 0.87 (inactive) | -0.202 (inactive) | 0.368 (inactive) | -4.75 | 0.0427 | 1.9 (inactive) | 0.733 | -0.83 | -2.75 (inactive) | -0.714 (inactive) | -0.762 (inactive) |
| C=CCNC(=O)[C@H]1[C@@H]2C(=O)O[C@@H](c3ccccc3)[C@@H](c3ccccc3)N2[C@@H](c2ccc(O)cc2)[C@]12C(=O)Nc1ccc(C#CCCO)cc12 | 1.13 | 0.189 (inactive) | 1.16 (inactive) | 0.0992 (inactive) | -0.42 (inactive) | 0.957 (inactive) | 0.516 (inactive) | 0.567 (inactive) | 1.08 | -0.198 | -0.0879 (inactive) | -0.227 | 0.093 | -4.04 (inactive) | -0.266 (inactive) | -0.136 (inactive) |
| [N-]=[N+]=NCc1ccccc1[C@@H]1OC(c2ccc(OCCCO)cc2)=N[C@]1(CCS(=O)(=O)c1ccccc1)C(N)=O | -0.493 | -0.583 (inactive) | -0.163 (inactive) | -0.449 (inactive) | -0.651 (inactive) | 0.573 (inactive) | 0.0745 (inactive) | 0.859 (inactive) | 0.0529 | 0.243 | 0.57 (inactive) | 0.869 | -0.397 | -3.55 (inactive) | -0.0248 (inactive) | 0.227 (inactive) |
| COCCOC(=O)N1C(=O)[C@@]2(c3cc(C#CC4(O)CCCCCC4)ccc31)[C@H](C(=O)Nc1nc3ccccc3s1)[C@H]1C(=O)O[C@H](c3ccccc3)[C@H](c3ccccc3)N1[C@@H]2c1ccccc1OCCO | 0.709 | 0.504 (inactive) | -1.15 (inactive) | -0.747 (inactive) | 0.249 (inactive) | 1.78 (inactive) | -0.632 (inactive) | 0.635 (inactive) | -0.435 | -0.0118 | 1.77 (inactive) | 0.748 | -1.43 | 2.95 (inactive) | 0.203 (inactive) | 0.693 (inactive) |
| COc1ccc(-c2cc3c(c(Cc4ccccc4)n2)[Si](C(C)C)(C(C)C)OC3)cn1 | 0.177 | -0.652 (inactive) | -0.141 (inactive) | 0.653 (inactive) | 0.0429 (inactive) | 2 (inactive) | 0.184 (inactive) | 0.0876 (inactive) | 0.626 | -0.0749 | 0.684 (inactive) | -0.342 | -2.79 | -2.5 (inactive) | -0.24 (inactive) | -0.828 (inactive) |
